Test results taken from PubChem BioAssay AID1159580 (chemical genetic matrix, 2015).
“And” between values parts separate entries of the source, which are not always exact repeats. Equal values may be shown once. The whole screen tested about 5,500 compounds, of which about 2,000 (36%) were called active. Another 18% or so got no clear call; they are omitted. Rule as the data show it: active = normalized growth mostly below about 0.91 (no sharp cut-off); inconclusive = no clear call, values can overlap the other calls; inactive = mostly above about 0.92. The list shows a part of the results.

Experiment: chemical genetic growth profiling, strain panel (AID 1159580);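 also: tested at 20 µM; growth read once vehicle control cultures reached saturation at 30 °C; 1 = growth at the plate median or of vehicle wells; lower values mean less growth of the strain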
Conditions: growth OD

Measured: normalized growth

O=C(CCc1ccc(O)cc1)c1c(O)cc(O)cc1O
inactive: S. cerevisiae deletion strains, locus YJR075W, strain HOC1, stronger effect = lower value 1.01 | S. cerevisiae deletion strains, locus YKL009W, strain mrt4, stronger effect = lower value 1.03 | S. cerevisiae deletion strains, locus YKL068W, stronger effect = lower value 1 | S. cerevisiae deletion strains, locus YKL085W, strain MDH1 (second series), stronger effect = lower value 1.02 | S. cerevisiae deletion strains, locus YKL085W, strain MDH1, stronger effect = lower value 1.02 | S. cerevisiae deletion strains, locus YKL160W, strain elf1, stronger effect = lower value 0.978 | S. cerevisiae deletion strains, locus YKL190W, strain CNB1, stronger effect = lower value 1.01 | S. cerevisiae deletion strains, locus YKR001C, strain vps1, stronger effect = lower value 1.02 | S. cerevisiae deletion strains, locus YKR026C, strain gcn3, stronger effect = lower value 1.01 | S. cerevisiae deletion strains, locus YKR091W, strain srl3, stronger effect = lower value 1.01 | S. cerevisiae deletion strains, locus YLL001W, strain dnm1, stronger effect = lower value 0.985 | S. cerevisiae deletion strains, locus YLL026W, stronger effect = lower value 1.01 | S. cerevisiae deletion strains, locus YLL041C, strain sdh2, stronger effect = lower value 1.02 | S. cerevisiae deletion strains, locus YLR027C, strain aat2, stronger effect = lower value 1.01 | S. cerevisiae deletion strains, locus YLR039C, strain RIC1, stronger effect = lower value 1.04 | S. cerevisiae deletion strains, locus YLR058C, strain SHM2, stronger effect = lower value 1.01 | S. cerevisiae deletion strains, locus YLR102C, strain apc9, stronger effect = lower value 1 | S. cerevisiae deletion strains, locus YLR113W, strain HOG1, stronger effect = lower value 0.966 | S. cerevisiae deletion strains, locus YLR221C, strain rsa3, stronger effect = lower value 1 | S. cerevisiae deletion strains, locus YLR258W, strain gsy2, stronger effect = lower value 1.03 | S. cerevisiae deletion strains, locus YLR262C, strain YPT6 (second series), stronger effect = lower value 1.02 | S. cerevisiae deletion strains, locus YLR262C, strain YPT6, stronger effect = lower value 1.02 | S. cerevisiae deletion strains, locus YLR268W, strain sec22, stronger effect = lower value 0.997 | S. cerevisiae deletion strains, locus YLR320W, strain mms22, stronger effect = lower value 1.02 | S. cerevisiae deletion strains, locus YLR330W, strain CHS5, stronger effect = lower value 1.01 | S. cerevisiae deletion strains, locus YLR342W, strain FKS1 (second series), stronger effect = lower value 1.02 | S. cerevisiae deletion strains, locus YLR342W, strain FKS1, stronger effect = lower value 1.01 | S. cerevisiae deletion strains, locus YLR357W, strain rsc2, stronger effect = lower value 0.955 | S. cerevisiae deletion strains, locus YLR370C, strain arc18, stronger effect = lower value 1.01 | S. cerevisiae deletion strains, locus YLR371W, strain rom2, stronger effect = lower value 1 | S. cerevisiae deletion strains, locus YLR384C, strain iki3, stronger effect = lower value 1.02 | S. cerevisiae deletion strains, locus YLR418C, strain cdc73, stronger effect = lower value 0.991 | S. cerevisiae deletion strains, locus YML016C, strain PPZ1, stronger effect = lower value 1.01 | S. cerevisiae deletion strains, locus YML032C, strain rad52, stronger effect = lower value 1.07 | S. cerevisiae deletion strains, locus YML120C, strain ndi1, stronger effect = lower value 1.01 | S. cerevisiae deletion strains, locus YML124C, strain tub3, stronger effect = lower value 1.01 | S. cerevisiae deletion strains, locus YMR058W, strain fet3, stronger effect = lower value 0.968 | S. cerevisiae deletion strains, locus YMR078C, strain ctf18, stronger effect = lower value 1.02 | S. cerevisiae deletion strains, locus YMR125W, strain sto1, stronger effect = lower value 1 | S. cerevisiae deletion strains, locus YMR129W, stronger effect = lower value 1.02 | S. cerevisiae deletion strains, locus YMR205C, strain PFK2, stronger effect = lower value 1.01 | S. cerevisiae deletion strains, locus YMR223W, strain ubp8, stronger effect = lower value 1.04 | S. cerevisiae deletion strains, locus YMR231W, strain pep5, stronger effect = lower value 0.988 | S. cerevisiae deletion strains, locus YMR263W, strain SAP30, stronger effect = lower value 0.991 | S. cerevisiae deletion strains, locus YMR307W, strain GAS1, stronger effect = lower value 0.986 and 1.01 | S. cerevisiae deletion strains, locus YNL067W, strain RPL9B, stronger effect = lower value 0.994 | S. cerevisiae deletion strains, locus YNL071W, strain lat1, stronger effect = lower value 1.03 | S. cerevisiae deletion strains, locus YNL128W, strain TEP1, stronger effect = lower value 0.995 | S. cerevisiae deletion strains, locus YNL153C, strain GIM3, stronger effect = lower value 0.991 and 0.975 | S. cerevisiae deletion strains, locus YNL175C, strain NOP13, stronger effect = lower value 1 | S. cerevisiae deletion strains, locus YNL183C, strain NPR1, stronger effect = lower value 0.947 | S. cerevisiae deletion strains, locus YNL197C, strain WHI3, stronger effect = lower value 1 | S. cerevisiae deletion strains, locus YNL209W, strain ssb2, stronger effect = lower value 1 | S. cerevisiae deletion strains, locus YNL224C, strain SQS1, stronger effect = lower value 0.997 | S. cerevisiae deletion strains, locus YNL233W, strain BNI4, stronger effect = lower value 0.985 | S. cerevisiae deletion strains, locus YNL248C, strain rpa49, stronger effect = lower value 1.03 | S. cerevisiae deletion strains, locus YNL250W, strain rad50, stronger effect = lower value 1.03 | S. cerevisiae deletion strains, locus YNL271C, strain bni1, stronger effect = lower value 1.01 | S. cerevisiae deletion strains, locus YNL298W, strain CLA4, stronger effect = lower value 1.03 | S. cerevisiae deletion strains, locus YNL307C, strain MCK1, stronger effect = lower value 1.03 | S. cerevisiae deletion strains, locus YNL322C, strain KRE1 (second series), stronger effect = lower value 0.978 | S. cerevisiae deletion strains, locus YNL322C, strain KRE1, stronger effect = lower value 1 and 0.999 | S. cerevisiae deletion strains, locus YNR049C, strain mso1, stronger effect = lower value 1.01 | S. cerevisiae deletion strains, locus YNR052C, strain pop2, stronger effect = lower value 1.02 | S. cerevisiae deletion strains, locus YOL006C, strain TOP1, stronger effect = lower value 1.02 | S. cerevisiae deletion strains, locus YOL012C, strain htz1 0.845 | S. cerevisiae deletion strains, locus YOL147C, strain pex11, stronger effect = lower value 1.01 | S. cerevisiae deletion strains, locus YOR001W, strain rrp6, stronger effect = lower value 1.03 | S. cerevisiae deletion strains, locus YOR061W, strain CKA2, stronger effect = lower value 0.998 | S. cerevisiae deletion strains, locus YOR069W, strain VPS5, stronger effect = lower value 0.995 | S. cerevisiae deletion strains, locus YOR070C, strain gyp1, stronger effect = lower value 1.02 | S. cerevisiae deletion strains, locus YOR080W, strain dia2, stronger effect = lower value 1.01 | S. cerevisiae deletion strains, locus YOR083W, strain WHI5 (second series), stronger effect = lower value 1.01 | S. cerevisiae deletion strains, locus YOR083W, strain WHI5, stronger effect = lower value 0.982 | S. cerevisiae deletion strains, locus YOR106W, strain vam3, stronger effect = lower value 1.02 | S. cerevisiae deletion strains, locus YOR136W, strain idh2, stronger effect = lower value 1.02 | S. cerevisiae deletion strains, locus YOR144C, strain elg1, stronger effect = lower value 1 | S. cerevisiae deletion strains, locus YOR184W, strain ser1, stronger effect = lower value 1.07 | S. cerevisiae deletion strains, locus YOR231W, strain MKK1, stronger effect = lower value 0.983 | S. cerevisiae deletion strains, locus YOR265W, strain rbl2, stronger effect = lower value 1 | S. cerevisiae deletion strains, locus YOR270C, strain vph1, stronger effect = lower value 1.06 | S. cerevisiae deletion strains, locus YOR290C, strain snf2, stronger effect = lower value 0.982 | S. cerevisiae deletion strains, locus YOR316C, strain cot1, stronger effect = lower value 0.996 | S. cerevisiae deletion strains, locus YPL051W, strain arl3, stronger effect = lower value 0.983 | S. cerevisiae deletion strains, locus YPL055C, strain LGE1, stronger effect = lower value 0.992 and 1.01 | S. cerevisiae deletion strains, locus YPL078C, strain atp4, stronger effect = lower value 1 | S. cerevisiae deletion strains, locus YPL106C, strain sse1, stronger effect = lower value 0.976 | S. cerevisiae deletion strains, locus YPL240C, strain hsp82, stronger effect = lower value 1.01 | S. cerevisiae deletion strains, locus YPL241C, strain CIN2, stronger effect = lower value 1 | S. cerevisiae deletion strains, locus YPL256C, strain CLN2, stronger effect = lower value 0.961 | S. cerevisiae deletion strains, locus YPR119W, strain clb2, stronger effect = lower value 1.01 | S. cerevisiae deletion strains, locus YPR141C, strain kar3, stronger effect = lower value 1.02 | S. cerevisiae deletion strains, locus YPR163C, strain tif3, stronger effect = lower value 1.02 | S. cerevisiae deletion strains, locus YPR167C, strain met16, stronger effect = lower value 1.01 | S. cerevisiae deletion strains, strain wtn01, stronger effect = lower value 0.978 | S. cerevisiae strains, strain wild type, stronger effect = lower value 0.998
